Source: PubChem BioAssay
NOMO-1 viab: STK33 inhibitor candidate reducing NOMO-1 cell viability; NOMO-1 AML viability, CellTiter-Glo luminescence, 72 h; inhibition, % (test concentration not listed); 7.5% of 37,000 active; in the data active means inhibition above about 80%
MITF inh: MITF inhibition; TRPM1 promoter luciferase, luminescence, 24 h; inhibition, % (no concentration beside the values); 0.28% of 37,000 active; AID 2240; in the data active means inhibition above about 85%;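 further: human melanocyte line stably carrying TRPM1 promoter luciferase reporter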
Hedgehog inh: blocks Sonic Hedgehog signaling | Shh-LIGHT2 Gli-luciferase reporter, 30 h | inhibition, % (no concentration beside the values) | 2.1% of 22,000 active;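 active means mean inhibition across valid replicates above about 65%, limit read from the data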;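 further: pathway switched on by Shh-conditioned medium diluted 1 in 25 in low serum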
PD-1 reverse act: activators reversing PD-1 mediated T-cell inhibition | primary human CD4 T cells, PD-L1 beads, CellTiter-Glo 96 h | activation, % (test concentration not listed) | 29,000 tested, under 10 active; call rule not given here;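 further: 0% = median vehicle wells and 100% = positive control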
* = called active by the depositor; ? = inconclusive; / = no result shown. Hits are enriched below; roughly 8.1% of the tested compounds scored in any of these assays.

SMILES	NOMO-1 viab	MITF inh	Hedgehog inh	PD-1 reverse act
C[C@@H]1CN([C@H](C)CO)C(=O)Cc2cc(NS(C)(=O)=O)ccc2O[C@@H]1CN(C)Cc1ccc(C(=O)Nc2ccccc2N)cc1	36.4	-13.5	/	1.0
Cc1cccc(C)c1NC(=O)CN(c1ccc(Cl)c(C(F)(F)F)c1)S(C)(=O)=O	-7.2	9.1	/	-2.5
C[C@H](CO)N1C[C@H](C)[C@H](CN(C)Cc2ccc(C(=O)Nc3ccccc3N)cc2)Oc2c(NC(=O)NC3CCCCC3)cccc2C1=O	119.8*	14.2	/	-1.4
C[C@H](CO)N1C[C@H](C)[C@H](CN(C)Cc2ccc(C(F)(F)F)cc2)Oc2ccc(NC(=O)Cc3ccccc3)cc2C1=O	9.4	20.7	/	-4.4
N#C/C(=C\c1ccncc1)c1ccc(NC(N)=O)cc1	20.5	-66.1	-11.7	-0.1
COc1ccc(NC(=O)c2cc(-c3ccccn3)nc3c(C)cc(C)cc23)c([N+](=O)[O-])c1	68.3	86.8*	/	/
C[C@H](CO)N1C[C@H](C)[C@H](CN(C)Cc2ccc(-c3ccccc3)cc2)Oc2c(NC(=O)c3nc4ccccc4s3)cccc2C1=O	?	-2.5	-9.6	-2.0
C[C@@H]1CN([C@H](C)CO)C(=O)Cc2cc(NC(=O)Nc3ccc(F)cc3)ccc2O[C@H]1CN(C)S(=O)(=O)c1ccccc1	7.7	-9.0	/	/
C[C@H]1CN([C@@H](C)CO)C(=O)c2cc(NC(=O)CCC(F)(F)F)ccc2O[C@@H]1CN(C)Cc1ccc(C(=O)O)cc1	-4.4	-5.6	-25.9	0.6
COc1c(OC)c(O)c2c(=O)cc(-c3ccc(O)cc3)oc2c1OC	114.9*	-39.6	-28.6	-1.7
C[C@@H]1CN([C@H](C)CO)C(=O)c2cc(NC(=O)Nc3ccccc3)ccc2O[C@H]1CN(C)Cc1ccc(C(F)(F)F)cc1	99.4*	32.5	22.9	-8.9
COc1ccc(S(=O)(=O)N(C)C[C@H]2Oc3c(NC(=O)Nc4ccc(C(F)(F)F)cc4)cccc3C(=O)N([C@@H](C)CO)C[C@@H]2C)cc1	112.3*	-23.1	-91.9	2.0
COc1ccc(CN(C)C[C@H]2Oc3c(NC(=O)Nc4ccc(OC)cc4)cccc3C(=O)N([C@H](C)CO)C[C@@H]2C)cc1	42.4	-9.5	7.9	-2.4
COc1ccc(S(=O)(=O)N(C)C[C@@H]2Oc3ccc(NC(=O)CCC(F)(F)F)cc3CC(=O)N([C@@H](C)CO)C[C@@H]2C)cc1	24.5	4.6	-55.0	0.0
COc1ccc([N+](=O)[O-])cc1NC(=O)COc1ccc(Cl)cc1Br	21.8	-11.7	/	1.3
C[C@H](CO)N1C[C@H](C)[C@@H](CN(C)C(=O)Nc2cccc3ccccc23)Oc2c(NC(=O)c3nc4ccccc4s3)cccc2C1=O	98.8*	8.3	46.2	-3.8
Nc1nnc(SCc2cccnc2)s1	0.0	-7.2	/	0.4
C[C@H]1CN([C@@H](C)CO)C(=O)c2cccc(NC(=O)Nc3ccc4c(c3)OCO4)c2O[C@H]1CN(C)S(=O)(=O)c1ccc(Cl)cc1	92.2*	8.2	107.2*	-3.9
C[C@H](CO)N1C[C@H](C)[C@@H](CN(C)Cc2ccc3c(c2)OCO3)Oc2c(NC(=O)CCCCCC(=O)Nc3ccccc3N)cccc2C1=O	123.4*	24.2	/	-0.4
COc1ccc(C(=O)COc2cccc(NC(=O)c3ccccc3C)c2)cc1	4.6	11.6	/	0.3
Cn1nc(-c2ccc(S(=O)(=O)N3CCCN(C(=O)OC(C)(C)C)CC3)s2)cc1C(F)(F)F	51.4	6.9	/	0.3
CC1(C)CC(=O)C2=C(C1)NC(SCC(=O)Nc1ccccc1)=C(C#N)C2c1ccco1 (stereo unspecified)	43.7	-22.2	/	-2.7
COc1ccc(CN(C)C[C@H]2Oc3c(NC(=O)Nc4ccc(C(F)(F)F)cc4)cccc3C(=O)N([C@@H](C)CO)C[C@@H]2C)cc1	101.0*	35.8	?	-6.3
C[C@H]1CN([C@@H](C)CO)C(=O)c2cccc(NC(=O)CCCCCC(=O)Nc3ccccc3N)c2O[C@@H]1CN(C)Cc1ccc2c(c1)OCO2	121.4*	51.6	/	1.1
COc1ccccc1CC(=O)Nc1ccc(-c2nc3ccccc3[nH]2)cc1	135.0*	72.3	/	-5.7
Cc1ccc(S(=O)(=O)N2CCC(=O)c3ccccc32)cc1	110.1*	31.8	-11.2	-2.1
